Among the data in PubChem BioAssay (NCATS) are Potency values, retold here.

Structures are written as SMILES. A number with no mark means an inactive call. How the calls were made is not given here. A value given as a limit tells only on which side of the number the result lay.
Potency means the concentration at half of the fitted maximal effect.

The test deals with HIV-1 nucleocapsid protein NCp7 (binding to TG oligonucleotide). The test can be described thus: HIV Nucleocapsid (AID 346).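 Further: potency is for inhibitors that block NC binding and lower polarization.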 The conditions noted are these: HIV-1 NC / fluorescein-TGTGTGTG probe, fluorescence polarization. An outline of the steps: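 10 nM TG4xF probe with 100 nM nucleocapsid protein in high-salt Hepes pH 7.5 (250mM NaCl) containing 1uM ZnCl2 and reducing agents. Compound inhibition of binding was read as fluorescein polarization after 1 hr at room temperature.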
(In fluorescence polarisation assays a small probe gives low polarisation when free and higher when bound to something large.)
`COc1cccc(Cn2c(=O)cnc3cnc(OCc4ccccc4)nc32)c1`: the Potency was greater than 20 µM.

Consider `Cc1cccc(CNc2cc(-c3cccc(NS(C)(=O)=O)c3)ncn2)c1`, for which the Potency is greater than 20 µM.

As for `O=C(c1cccc(F)c1)N1CCC2(CCCN(Cc3cc(C(F)(F)F)cc(C(F)(F)F)c3)C2)CC1`, the Potency was greater than 20 µM.

In the case of `Cn1cc(-c2nc3cnc(N4CCNCC4)nc3n(CCc3ccccc3)c2=O)c2ccccc21`, the Potency is greater than 4 µM.

On to `Cc1ccccc1-c1nc(Nc2ccncc2)c2ccccc2n1`, for which the Potency is greater than 20 µM.

As for `COc1ccccc1-c1cc(NCc2cccc(C)c2)ncn1`, the Potency is greater than 20 µM.

On to `COc1ccccc1CNc1ncncc1-c1cccnc1`, for which the Potency is greater than 20 µM.

On to `CN1CCN(c2ncc3nc(-c4ccc(Cl)cc4)c(=O)n(Cc4ccc(F)cc4)c3n2)CC1`, for which the Potency was greater than 20 µM.

For the compound `O=C(c1cnccn1)N1CCC2(CCCN(c3ccc(-c4ccccc4)cc3)C2)CC1`, the Potency was greater than 20 µM.

`O=c1c(-c2cc(F)cc(F)c2)nc2cnc(N3CCNCC3)nc2n1Cc1ccc(F)cc1`: the Potency was greater than 20 µM.

For `COCC(=O)N1CCC2(CCCN(c3ccccc3)C2)CC1`, the Potency was greater than 20 µM.

On to `COc1ccc(-n2c(=O)c(-c3ccc(F)cc3)nc3cncnc32)cc1`, for which the Potency was greater than 20 µM.

Take `Cc1noc(C)c1-c1nccc(N2CCN(C)CC2)n1`: the Potency was greater than 20 µM.

On to `Cn1c(=O)c(-c2cc(F)cc(F)c2)nc2cnc(Nc3ccccc3)nc21`, for which the Potency was greater than 20 µM.

On to `CC(C)CN1CC2(CCN(C(=O)c3csnn3)CC2)C1`, for which the Potency was greater than 20 µM.

Regarding `Cc1nc2cnc(Oc3cccc(Cl)c3)nc2n(C[C@H]2CCCO2)c1=O`, the Potency is greater than 20 µM.

As to `Cc1nc2cnc(N3CCN(C)CC3)nc2n(CCc2ccccc2)c1=O`, the Potency is greater than 20 µM.

Regarding `CN(C)Cc1ccccc1-c1nc(N2CCOCC2)c2ccccc2n1`, the Potency is greater than 20 µM.

For `O=C(c1csnn1)N1CCC[C@@]2(CCN(c3ccccc3)C2)C1`, the Potency was greater than 20 µM.

Regarding `CN(C)c1ncc2nc(CCc3ccccc3)c(=O)n(Cc3ccc(F)cc3)c2n1`, the Potency was greater than 20 µM.

On to `COc1ccc(Nc2ncc3nc(-c4cccs4)c(=O)n(Cc4cccc(OC)c4)c3n2)cc1`, for which the Potency is 16 µM.

On to `COc1cccc(-c2ccc3ncnc(N4CCN(C)CC4)c3c2)c1`, for which the Potency is greater than 20 µM.

Turning to `O=c1c(-c2ccccc2)nc2cnc(N3CCNCC3)nc2n1Cc1ccc(F)cc1`, the Potency was greater than 20 µM.

As to `COc1ccc(C(=O)N2CCC3(CC2)CN(C(=O)Nc2cccc(C#N)c2)C3)cc1`, the Potency was greater than 20 µM.

`FC(F)(F)c1ccccc1-c1nc(NCCN2CCOCC2)c2ccccc2n1`: the Potency is greater than 20 µM.

In the case of `COc1ccccc1CCn1c(=O)c(-c2ccc(Cl)cc2)nc2cncnc21`, the Potency is greater than 20 µM.

On to `O=C(c1ccco1)N1CCC2(CC1)CN(c1ccc(-c3ccccc3)cc1)C2`, for which the Potency was greater than 20 µM.

As to `Cc1ccccc1-c1cncnc1NCc1ccccc1`, the Potency was greater than 20 µM.

With `COCCNc1nc(-c2ccc(C(=O)N(C)C)cc2)nc2ccccc12`, the Potency is greater than 20 µM.

On to `COc1ccccc1CNc1ncnc2ccc(-c3ccccc3OC)cc12`, for which the Potency is greater than 20 µM.

Consider `CCNc1ncc2nc(-c3cccs3)c(=O)n(CCc3ccccc3)c2n1`, for which the Potency is greater than 20 µM.

Consider `COc1ccccc1-c1ccc2ncnc(NCCNC(C)=O)c2c1`, for which the Potency was greater than 20 µM.

Take `CN(C)C(=O)c1ccc(-c2nc(Nc3ccncc3)c3ccccc3n2)cc1`: the Potency is greater than 20 µM.

For `N#CCCn1c(=O)c(-c2ccccc2)nc2cnc(Oc3ccccc3)nc21`, the Potency is greater than 20 µM.

`Cc1cccc(CNc2cc(-c3ccccc3Cl)ncn2)c1`: the Potency was greater than 20 µM.

For `COc1ccccc1CNc1cc(-c2cccc(C#N)c2)ncn1`, the Potency is greater than 20 µM.

With `CS(=O)(=O)N1CCC2(CCCN(c3ccncc3)C2)CC1`, the Potency is greater than 20 µM.

As to `N#Cc1cccc(-c2nc(NCc3cccs3)c3ccccc3n2)c1`, the Potency was greater than 20 µM.

Take `COc1cccc(-c2nccc(NCCc3c[nH]c4ccc(OC)cc34)n2)c1`: the Potency is greater than 20 µM.

In the case of `CC(C)NC(=O)N1CC2(CCN(C(=O)c3ccncc3)CC2)C1`, the Potency is greater than 20 µM.
